# In PubChem BioAssay:
# “And” between values parts separate entries of the source, which are not always exact repeats. Identical values can stand only once. The source made the active and inactive calls. Unless noted, no stated cut-off is given here; in the data, active means parasite load remaining mostly below about 12% (no sharp cut-off); inactive means mostly above about 10%.
# Key:
# [1] = compounds altering viability of human ES cells (AID 493140; call rule not given here;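 further: cells exposed to compounds for four days before counting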); details: human embryonic stem cell survival screen; stronger effect = higher value
# [2] = P. berghei load reduction in hepatocytes – cell-based, HepG2, luciferase luminescence, HepG2 viability, primary screen (AID 624349);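 further: 100% = mean of DMSO negative control wells on the same plate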; details: P. berghei liver stage in HepG2, luciferase luminescence, concentration not given here; parasite load remaining: stronger effect = lower value; viability: measured here: HepG2 viability without parasites
# [3] = Wnt pathway potentiators raising nuclear beta-catenin – imaging, WNT3A-conditioned medium, mouse C2C12, NPC library, primary screen (AID 1117326; in the data active means nuclear beta-catenin stimulation mostly above about 4.2%, no sharp cut-off; inactive means mostly below about 10%); details: stronger effect = higher value
# [4] = stimulators of insulin release from INS-1E, primary screen, cell-based, 5 mM glucose, NPC library (AID 1117329;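 active means compound raises insulin release from rat beta cells at 5 mM glucose, no numeric limit stated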); details: rat INS-1E insulin secretion, at 10 µM, stronger effect = higher value
# [5] = growth inhibition of GSK3B-pretreated HCT116 cells – cell-based, CellTiter-Glo, 0.2 to 20 µM (AID 1117336;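 active means compounds lowering colon cancer cell viability after pretreatment blocking the GSK3B kinase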); details: HCT116 viability after GSK3B inhibitor, at 20 µM, stronger effect = higher value
# [6] = inhibition of endothelial tube formation, primary screen, imaging, VEGF stimulated, CD31 staining, tube area, NPC library (AID 1117340;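 active means compound that reduces growth-factor-driven endothelial tube area in a mixed cell culture, no cutoff stated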); details: VEGF-stimulated ADSC/ECFC co-culture, at 10 µM, stronger effect = higher value
# [7] = GLP1 release stimulators, primary, NCI-H716, NPC library (AID 1117341;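 active means compound raises GLP1 secretion from the human gut endocrine cells, with no numeric limit stated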); details: NCI-H716 cells, at 10 µM, stronger effect = higher value
# [8] = HCT116 colon cancer cell growth inhibition, primary screen, CellTiter-Glo luminescence, NPC library (AID 1117342;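 active means compounds that lower survival of HCT116 colon cancer cells in the luminescence readout, no numeric limit stated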); details: at 20 µM (top of the series)
# [9] = reduced SW480 viability measured with CellTiter-Glo, NPC library, primary (AID 1117343;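 active means compounds that lower viability of the colon cancer cells in the luminescence readout, with no numeric limit stated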); details: CellTiter-Glo luminescence; at 20 µM (top of the series) unless noted
# [10] = NPC library primary testing for decreased DLD-1 cell viability via CellTiter-Glo (AID 1117346;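 active means compounds that lower survival of DLD-1 colon cancer cells in the luminescence readout, no cutoff given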); details: DLD-1 viability, CellTiter-Glo luminescence; at 20 µM (top of the series)
# [11] = EMT-state selective cytotoxicity in co-culture – imaging, PC-3E GFP, TEM4-18 mCherry, primary screen (AID 1345086;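 active means compounds killing one labelled cell type while sparing the other, by normalised counts and ratio limits, not self-fluorescent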;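 on all read-outs here: cells exposed to compound for 72 h before imaging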;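 on red/green cell ratio (normalised): normalised mesenchymal count divided by normalised epithelial count so high means epithelial killing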); details: PC-3E GFP / TEM4-18 mCherry co-culture, imaging cell counts, at 1 µM; for red/green cell ratio (normalised): actives lie on both sides, counts scaled to control wells, 1 = unselective
# [12] = viability loss with induced miR-34 in A549 – imaging, A549 dox-inducible miR-34, nuclei and caspase counts, primary screen (AID 1347080;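 active means compounds whose cell count with miR-34 switched on is under 0.7 times the count with it off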); details: A549 miR-34 inducible, Hoechst nuclei count, 48 h
# [13] = MELAS cybrid and Rieske KO viability enhancers – cell-based, MELAS cybrids, Rieske KO mouse fibroblasts, CellTiter-Glo, primary screen (AID 1508586;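 active means mean z-score across replicates of 1.96 or higher in either the MELAS or the Rieske mutant cell line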;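 further: z relative to plate mean and SD of compound and empty wells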); details: low glucose
# [14] = molecular target: NAD(+) hydrolase SARM1 (Homo sapiens) (UniProt Q6SZW1); assay: blocking NAD cleavage by SARM1 SAM-TIR – cell lysate, NAD-Glo luminescence (AID 1508614;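 active means compound whose remaining NAD level is above about 45 nM, limit read from the data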); details: SAM-TIR HEK293T lysate NADase, at 1 µM, stronger effect = higher value
# [15] = measured here: epithelial PC-3E GFP cell survival
# [16] = measured here: mesenchymal TEM4-18 mCherry cell survival
# [17] = stronger effect = lower value, cell number ratio, induced over uninduced
# [18] = measured here: relative caspase fold change +Dox/-Dox
# [19] = measured here: total cells with miR-34 induction, stronger effect = lower value
# [20] = measured here: total cells without miR-34 induction
# [21] = MELAS cybrid survival, CellTiter-Glo 48 h, stronger effect = higher value
# [22] = Rieske KO mouse fibroblast survival, CellTiter-Glo 72 h
# Chain of NAD(+) hydrolase SARM1 (Homo sapiens) (Q6SZW1 whole entry, looked up): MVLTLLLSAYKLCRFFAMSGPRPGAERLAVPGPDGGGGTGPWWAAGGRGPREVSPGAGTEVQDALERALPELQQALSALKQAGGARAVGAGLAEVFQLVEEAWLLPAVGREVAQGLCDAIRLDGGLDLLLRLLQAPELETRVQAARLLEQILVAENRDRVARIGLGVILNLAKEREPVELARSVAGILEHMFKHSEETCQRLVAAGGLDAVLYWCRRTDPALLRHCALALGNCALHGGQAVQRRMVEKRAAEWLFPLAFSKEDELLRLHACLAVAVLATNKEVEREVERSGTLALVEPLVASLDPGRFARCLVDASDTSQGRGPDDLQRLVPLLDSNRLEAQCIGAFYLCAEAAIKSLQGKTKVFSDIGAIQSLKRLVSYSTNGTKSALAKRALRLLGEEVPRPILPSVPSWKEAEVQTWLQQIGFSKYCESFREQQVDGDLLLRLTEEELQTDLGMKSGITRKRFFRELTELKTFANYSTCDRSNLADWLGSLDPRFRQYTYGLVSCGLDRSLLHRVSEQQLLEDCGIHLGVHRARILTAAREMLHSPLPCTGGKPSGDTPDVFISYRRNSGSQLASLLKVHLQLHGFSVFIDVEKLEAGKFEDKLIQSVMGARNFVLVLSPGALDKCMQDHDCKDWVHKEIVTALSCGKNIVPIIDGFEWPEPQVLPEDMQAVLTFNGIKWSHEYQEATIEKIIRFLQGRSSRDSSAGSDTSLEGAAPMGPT
smiles,measurement,setting,value
CC(=O)CC(c1ccc([N+](=O)[O-])cc1)c1c(O)c2ccccc2oc1=O (stereo not drawn),survival,[1],21.3 (inactive)
same,parasite load remaining,[2],45.5% (inactive) and 55% (inactive)
same,viability,[2],108% and 91.9%
same,nuclear beta-catenin stimulation,[3]; at 10 µM,-1.1% (inactive)
same,nuclear beta-catenin stimulation,"[3]; stimulation, at 2 µM",-1.3%
same,insulin secretion stimulation,[4],0.6% (inactive)
same,viability decrease,[5],-2.5% (inactive)
same,tube area decrease,[6],-40.9% (inactive)
same,GLP1 secretion stimulation,[7],-5.1% (inactive)
same,inhibition of viability,[8],4.3% (inactive)
same,viability decrease (inhibition),[9],21.6% (inactive)
same,viability decrease (inhibition),[10],4.6% (inactive)
same,red/green cell ratio (normalised),[11],0.82 (inactive)
same,normalised cell number,[11]; [15],1.28
same,normalised cell number,[11]; [16],1.05
same,fold change,[12]; [17],0.921 (inactive)
same,fold change,[12]; [18],1.68
same,cell count,[12]; [19],7660
same,cell count,[12]; [20],8320
same,z-score,[13]; [21],0.273 (inactive)
same,z-score,[13]; [22],0.192
same,remaining NAD,[14],10 nM (inactive)
CNCCc1ccccn1,survival,[1],9.67 (inactive)
same,parasite load remaining,[2],177% (inactive) and 67% (inactive) and 40.9% (inactive)
same,viability,[2],106% and 76.5% and 92.3%
same,nuclear beta-catenin stimulation,[3]; at 10 µM,0.2% (inactive)
same,nuclear beta-catenin stimulation,"[3]; stimulation, at 2 µM",1.8%
same,insulin secretion stimulation,[4],-0.8% (inactive)
same,viability decrease,[5],5.6% (inactive)
same,tube area decrease,[6],-1.2% (inactive)
same,GLP1 secretion stimulation,[7],-0.6% (inactive)
same,inhibition of viability,[8],-13.4% (inactive)
same,viability decrease (inhibition),[9],-3.4% (inactive)
same,viability decrease (inhibition),[10],1.9% (inactive)
same,red/green cell ratio (normalised),[11],1.06 (inactive)
same,normalised cell number,[11]; [15],1.06
same,normalised cell number,[11]; [16],1.12
same,fold change,[12]; [17],0.848 (inactive) and 0.92 (inactive) and 0.919 (inactive)
same,fold change,[12]; [18],1.09 and 0.698 and 1.77
same,cell count,[12]; [19],9020 and 8170 and 11700
same,cell count,[12]; [20],10600 and 8880 and 12700
same,z-score,[13]; [21],-0.325 (inactive) and 0.341 (inactive)
same,z-score,[13]; [22],-0.163 and 0.19
same,remaining NAD,[14],10 nM (inactive)
CCCCNc1ccc(C(=O)OCCOCCOCCOCCOCCOCCOCCOCCOCCOC)cc1,survival,[1],33.2 (inactive)
same,parasite load remaining,[2],14% (inactive) and 88.5% (inactive)
same,viability,[2],47.7% and 90.2%
same,nuclear beta-catenin stimulation,[3]; at 10 µM,-0.8% (inactive)
same,nuclear beta-catenin stimulation,"[3]; stimulation, at 2 µM",0.5%
same,insulin secretion stimulation,[4],-2.3% (inactive)
same,viability decrease,[5],9.3% (inactive)
same,tube area decrease,[6],4.2% (inactive)
same,GLP1 secretion stimulation,[7],-2.3% (inactive)
same,inhibition of viability,[8],31.5% (inactive)
same,viability decrease (inhibition),[9],13% (active)
same,viability decrease (inhibition),[10],-17.6% (inactive)
same,red/green cell ratio (normalised),[11],1.21 (inactive)
same,normalised cell number,[11]; [15],0.86
same,normalised cell number,[11]; [16],1.04
same,fold change,[12]; [17],0.937 (inactive)
same,fold change,[12]; [18],1.37
same,cell count,[12]; [19],8120
same,cell count,[12]; [20],8660
same,z-score,[13]; [21],-0.167 (inactive)
same,z-score,[13]; [22],0.149
same,remaining NAD,[14],10 nM (inactive)
CN1C(=O)OC(C)(C)C1=O,survival,[1],8.08 (inactive)
same,parasite load remaining,[2],83.9% (inactive) and 86.8% (inactive) and 50.6% (inactive)
same,viability,[2],107% and 78.1% and 129%
same,nuclear beta-catenin stimulation,[3]; at 10 µM,1.4% (inactive)
same,nuclear beta-catenin stimulation,"[3]; stimulation, at 2 µM",-0.1%
same,insulin secretion stimulation,[4],1% (inactive)
same,viability decrease,[5],31.5% (inactive)
same,tube area decrease,[6],13.2% (inactive)
same,GLP1 secretion stimulation,[7],-0.3% (inactive)
same,inhibition of viability,[8],28% (inactive)
same,viability decrease (inhibition),[9],54.4% (active)
same,viability decrease (inhibition),[10],87.4% (active)
same,red/green cell ratio (normalised),[11],0.94 (inactive)
same,normalised cell number,[11]; [15],0.96
same,normalised cell number,[11]; [16],0.9
same,fold change,[12]; [17],0.862 (inactive) and 0.885 (inactive)
same,fold change,[12]; [18],1.14 and 3.65
same,cell count,[12]; [19],9130 and 11500
same,cell count,[12]; [20],10600 and 13000
same,z-score,[13]; [21],0.482 (inactive)
same,z-score,[13]; [22],-0.121
same,remaining NAD,[14],10 nM (inactive)
